Inhibition data for 1 molecule are collected here from ChEMBL document CHEMBL1961873, “Compounds: GSK PKIS; Assays: Nanosyn kinase panel” (2012).

The target of assay [1] is Sphingosine kinase 1 (Homo sapiens) (UniProt Q9NYA1). The note with it: at 1 µM.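 Further: mean SPHK1 inhibition value reported from the GSK PKIS kinase panel screen.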
The target in assay [2] is T1, Sphingosine kinase 2 (Homo sapiens) (UniProt Q9NRA0).
T1 sequence (whole entry): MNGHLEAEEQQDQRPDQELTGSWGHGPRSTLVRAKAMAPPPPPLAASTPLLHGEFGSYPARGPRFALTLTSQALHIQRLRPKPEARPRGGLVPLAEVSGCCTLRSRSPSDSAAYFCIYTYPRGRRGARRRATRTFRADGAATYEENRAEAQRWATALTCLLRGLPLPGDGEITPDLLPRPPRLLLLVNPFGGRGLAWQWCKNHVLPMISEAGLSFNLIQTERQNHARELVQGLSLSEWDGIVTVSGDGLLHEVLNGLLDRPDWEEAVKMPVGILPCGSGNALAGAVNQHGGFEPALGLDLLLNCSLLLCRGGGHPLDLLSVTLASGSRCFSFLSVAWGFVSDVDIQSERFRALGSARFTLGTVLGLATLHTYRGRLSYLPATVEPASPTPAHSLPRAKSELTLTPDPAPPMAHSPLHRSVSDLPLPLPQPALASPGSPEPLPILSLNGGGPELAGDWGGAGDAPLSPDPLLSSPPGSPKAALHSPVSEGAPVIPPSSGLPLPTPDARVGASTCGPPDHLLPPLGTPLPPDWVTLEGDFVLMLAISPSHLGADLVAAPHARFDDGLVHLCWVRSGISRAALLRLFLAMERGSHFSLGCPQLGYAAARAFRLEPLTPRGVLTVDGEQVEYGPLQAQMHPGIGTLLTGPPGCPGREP
To be noted: at 0.1 µM.

Assay [3] has as its target T1, Sphingosine kinase 2 (Homo sapiens). The note with it: at 1 µM.
Assay [4] concerns the target Casein kinase II subunit alpha (Homo sapiens) (UniProt P68400). To be noted: at 0.1 µM.
For assay [5] the target is unchanged. To be noted: at 1 µM.
For assay [6], the target named is T2, Inhibitor of nuclear factor kappa-B kinase subunit alpha (Homo sapiens) (UniProt O15111).
T2 sequence (whole entry): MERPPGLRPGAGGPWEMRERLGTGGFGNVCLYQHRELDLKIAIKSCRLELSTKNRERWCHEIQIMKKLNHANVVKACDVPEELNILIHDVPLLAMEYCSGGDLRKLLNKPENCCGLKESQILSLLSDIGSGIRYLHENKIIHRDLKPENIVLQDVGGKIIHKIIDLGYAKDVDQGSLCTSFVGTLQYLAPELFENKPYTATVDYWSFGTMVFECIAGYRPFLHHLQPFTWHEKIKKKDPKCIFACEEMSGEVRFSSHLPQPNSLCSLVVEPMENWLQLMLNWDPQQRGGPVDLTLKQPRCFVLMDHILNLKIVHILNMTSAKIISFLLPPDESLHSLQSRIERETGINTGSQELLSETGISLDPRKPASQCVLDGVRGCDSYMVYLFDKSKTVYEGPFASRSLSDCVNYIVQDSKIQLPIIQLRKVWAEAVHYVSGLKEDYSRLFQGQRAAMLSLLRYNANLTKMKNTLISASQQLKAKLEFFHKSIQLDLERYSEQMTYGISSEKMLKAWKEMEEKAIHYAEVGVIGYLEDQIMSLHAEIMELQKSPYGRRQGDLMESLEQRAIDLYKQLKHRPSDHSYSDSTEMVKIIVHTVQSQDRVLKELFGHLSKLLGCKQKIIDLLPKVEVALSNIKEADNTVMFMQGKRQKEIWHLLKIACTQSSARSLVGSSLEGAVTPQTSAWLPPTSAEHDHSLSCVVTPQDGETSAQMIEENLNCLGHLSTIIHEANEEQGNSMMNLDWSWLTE
To be noted: at 0.1 µM.

The target in assay [7] is T2, Inhibitor of nuclear factor kappa-B kinase subunit alpha (Homo sapiens). The note with it: at 1 µM.
Assay [8] addresses T3, Inhibitor of nuclear factor kappa-B kinase subunit beta (Homo sapiens) (UniProt O14920).
T3 sequence (whole entry): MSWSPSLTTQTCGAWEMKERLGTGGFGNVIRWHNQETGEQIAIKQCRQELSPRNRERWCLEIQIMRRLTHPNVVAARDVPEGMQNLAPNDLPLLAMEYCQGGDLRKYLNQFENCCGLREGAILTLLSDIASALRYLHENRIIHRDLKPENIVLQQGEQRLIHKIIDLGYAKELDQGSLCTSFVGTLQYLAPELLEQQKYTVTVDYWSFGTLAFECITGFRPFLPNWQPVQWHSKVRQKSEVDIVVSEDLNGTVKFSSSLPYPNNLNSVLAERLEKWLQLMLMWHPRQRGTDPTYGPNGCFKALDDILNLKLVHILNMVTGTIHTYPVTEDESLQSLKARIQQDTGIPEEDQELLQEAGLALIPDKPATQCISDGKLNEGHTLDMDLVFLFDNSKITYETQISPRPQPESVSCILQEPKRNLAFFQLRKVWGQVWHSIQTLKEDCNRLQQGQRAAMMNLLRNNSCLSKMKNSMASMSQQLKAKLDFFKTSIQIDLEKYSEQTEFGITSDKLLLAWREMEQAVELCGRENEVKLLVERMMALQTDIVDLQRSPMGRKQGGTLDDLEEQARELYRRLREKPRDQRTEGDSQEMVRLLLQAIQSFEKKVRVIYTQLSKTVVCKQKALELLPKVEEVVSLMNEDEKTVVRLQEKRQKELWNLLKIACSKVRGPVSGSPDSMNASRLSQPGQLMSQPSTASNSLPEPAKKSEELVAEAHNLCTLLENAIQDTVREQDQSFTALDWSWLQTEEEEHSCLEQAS
To be noted: at 0.1 µM.

Assay [9] concerns the target T3, Inhibitor of nuclear factor kappa-B kinase subunit beta (Homo sapiens). The note with it: at 1 µM.
Assay [10] has as its target T4, Inhibitor of nuclear factor kappa-B kinase subunit epsilon (Homo sapiens) (UniProt Q14164).
T4 sequence (whole entry): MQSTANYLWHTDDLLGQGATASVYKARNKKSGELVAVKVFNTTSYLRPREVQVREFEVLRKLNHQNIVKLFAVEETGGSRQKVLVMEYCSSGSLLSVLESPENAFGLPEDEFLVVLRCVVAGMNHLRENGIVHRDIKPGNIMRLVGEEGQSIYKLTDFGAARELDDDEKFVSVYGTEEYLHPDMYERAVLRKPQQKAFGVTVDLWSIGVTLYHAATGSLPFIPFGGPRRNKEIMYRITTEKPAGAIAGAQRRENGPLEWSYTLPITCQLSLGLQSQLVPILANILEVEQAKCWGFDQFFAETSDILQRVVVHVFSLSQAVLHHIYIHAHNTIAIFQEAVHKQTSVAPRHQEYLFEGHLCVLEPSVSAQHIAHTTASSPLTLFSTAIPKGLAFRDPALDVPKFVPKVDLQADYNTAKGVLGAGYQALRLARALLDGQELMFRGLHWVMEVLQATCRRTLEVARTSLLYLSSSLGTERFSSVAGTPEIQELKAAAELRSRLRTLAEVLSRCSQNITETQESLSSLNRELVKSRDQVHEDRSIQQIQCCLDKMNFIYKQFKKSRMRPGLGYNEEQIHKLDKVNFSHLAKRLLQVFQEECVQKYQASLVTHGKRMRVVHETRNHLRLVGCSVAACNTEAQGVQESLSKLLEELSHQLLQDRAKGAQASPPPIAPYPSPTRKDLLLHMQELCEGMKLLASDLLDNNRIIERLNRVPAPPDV
To be noted: at 0.1 µM.

The target in assay [11] is T4, Inhibitor of nuclear factor kappa-B kinase subunit epsilon (Homo sapiens). The note with it: at 1 µM.
Assay [12] concerns the target T5, Serine/threonine-protein kinase Nek1 (Homo sapiens) (UniProt Q96PY6).
T5 sequence (whole entry): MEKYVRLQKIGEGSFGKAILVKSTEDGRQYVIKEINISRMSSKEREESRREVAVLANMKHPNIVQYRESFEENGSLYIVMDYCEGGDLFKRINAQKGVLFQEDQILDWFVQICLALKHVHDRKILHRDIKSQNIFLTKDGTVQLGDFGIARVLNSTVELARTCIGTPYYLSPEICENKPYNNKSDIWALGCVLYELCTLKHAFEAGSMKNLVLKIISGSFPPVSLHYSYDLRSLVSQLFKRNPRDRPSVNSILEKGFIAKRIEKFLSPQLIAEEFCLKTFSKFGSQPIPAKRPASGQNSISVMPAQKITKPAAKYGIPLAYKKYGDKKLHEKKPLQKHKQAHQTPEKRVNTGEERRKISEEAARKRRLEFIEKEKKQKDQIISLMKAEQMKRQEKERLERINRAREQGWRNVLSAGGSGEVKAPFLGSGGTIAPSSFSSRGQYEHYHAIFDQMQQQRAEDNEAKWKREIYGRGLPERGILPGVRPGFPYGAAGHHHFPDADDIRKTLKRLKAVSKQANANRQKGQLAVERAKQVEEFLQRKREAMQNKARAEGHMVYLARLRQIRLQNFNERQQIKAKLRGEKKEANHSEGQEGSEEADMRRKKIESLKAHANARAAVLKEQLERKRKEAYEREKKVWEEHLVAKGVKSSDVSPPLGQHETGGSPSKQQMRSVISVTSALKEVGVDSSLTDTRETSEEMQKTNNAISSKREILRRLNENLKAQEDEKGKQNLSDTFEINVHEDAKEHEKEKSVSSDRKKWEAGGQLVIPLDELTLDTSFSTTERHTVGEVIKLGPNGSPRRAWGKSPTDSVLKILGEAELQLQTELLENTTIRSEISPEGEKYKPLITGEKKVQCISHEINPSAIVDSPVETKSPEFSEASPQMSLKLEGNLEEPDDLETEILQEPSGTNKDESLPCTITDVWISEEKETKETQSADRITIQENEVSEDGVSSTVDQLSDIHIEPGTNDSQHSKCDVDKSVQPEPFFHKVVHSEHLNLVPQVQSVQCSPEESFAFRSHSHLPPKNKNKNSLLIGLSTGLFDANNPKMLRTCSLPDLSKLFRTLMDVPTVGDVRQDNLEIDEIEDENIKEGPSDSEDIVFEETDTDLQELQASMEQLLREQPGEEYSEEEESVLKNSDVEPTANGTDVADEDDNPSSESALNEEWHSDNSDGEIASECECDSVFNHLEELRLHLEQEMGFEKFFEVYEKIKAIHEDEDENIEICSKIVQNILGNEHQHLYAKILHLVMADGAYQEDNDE
To be noted: at 0.1 µM.

Assay [13] has as its target T5, Serine/threonine-protein kinase Nek1 (Homo sapiens). To be noted: at 1 µM.
Assay [14] concerns the target T6, Serine/threonine-protein kinase Nek2 (Homo sapiens) (UniProt P51955).
T6 sequence (whole entry): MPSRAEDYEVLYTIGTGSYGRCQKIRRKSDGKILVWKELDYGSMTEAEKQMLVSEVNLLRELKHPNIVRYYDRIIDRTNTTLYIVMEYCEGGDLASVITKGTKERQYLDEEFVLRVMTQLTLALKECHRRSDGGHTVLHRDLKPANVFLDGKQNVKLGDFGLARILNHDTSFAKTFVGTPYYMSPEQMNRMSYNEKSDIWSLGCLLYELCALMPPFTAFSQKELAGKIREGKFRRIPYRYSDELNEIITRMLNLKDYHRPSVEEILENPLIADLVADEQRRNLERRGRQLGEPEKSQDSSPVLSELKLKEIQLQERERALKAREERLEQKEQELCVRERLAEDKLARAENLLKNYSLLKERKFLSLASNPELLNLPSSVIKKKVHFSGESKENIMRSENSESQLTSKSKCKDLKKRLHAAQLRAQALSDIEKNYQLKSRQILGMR
The note with it: at 0.1 µM.

Assay [15] has as its target T6, Serine/threonine-protein kinase Nek2 (Homo sapiens). To be noted: at 1 µM.
For assay [16], the target named is Serine/threonine-protein kinase Nek6 (Homo sapiens) (UniProt Q9HC98). To be noted: at 0.1 µM.
Chain of Serine/threonine-protein kinase Nek6 (Homo sapiens) (Q9HC98 whole entry): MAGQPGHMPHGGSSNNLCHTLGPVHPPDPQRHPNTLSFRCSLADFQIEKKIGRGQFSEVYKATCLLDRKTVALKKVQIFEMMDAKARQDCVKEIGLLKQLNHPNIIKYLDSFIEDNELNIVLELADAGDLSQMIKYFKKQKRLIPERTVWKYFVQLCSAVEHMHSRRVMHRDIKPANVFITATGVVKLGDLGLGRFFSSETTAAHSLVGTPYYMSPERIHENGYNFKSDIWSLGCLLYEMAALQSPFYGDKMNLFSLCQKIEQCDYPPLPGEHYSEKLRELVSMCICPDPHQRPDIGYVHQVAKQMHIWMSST
The target is the same in assay [17]. To be noted: at 1 µM.
For assay [18], the target named is Serine/threonine-protein kinase Nek7 (Homo sapiens) (UniProt Q8TDX7). The note with it: at 0.1 µM.
Chain of Serine/threonine-protein kinase Nek7 (Homo sapiens) (Q8TDX7 whole entry, looked up): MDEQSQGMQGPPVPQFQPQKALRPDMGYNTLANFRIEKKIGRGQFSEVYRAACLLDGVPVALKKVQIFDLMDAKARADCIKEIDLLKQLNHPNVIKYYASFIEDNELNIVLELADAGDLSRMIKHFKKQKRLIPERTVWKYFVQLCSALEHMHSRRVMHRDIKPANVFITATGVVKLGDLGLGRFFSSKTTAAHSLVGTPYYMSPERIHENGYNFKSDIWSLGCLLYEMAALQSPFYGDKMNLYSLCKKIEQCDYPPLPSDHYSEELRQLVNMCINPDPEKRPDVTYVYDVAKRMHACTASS
Assay [19] has the same target. To be noted: at 1 µM.
For assay [20], the target named is T7, Serine/threonine-protein kinase Nek9 (Homo sapiens) (UniProt Q8TD19).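 Further: reported value is the mean percent inhibition of NEK9.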
T7 sequence (whole entry): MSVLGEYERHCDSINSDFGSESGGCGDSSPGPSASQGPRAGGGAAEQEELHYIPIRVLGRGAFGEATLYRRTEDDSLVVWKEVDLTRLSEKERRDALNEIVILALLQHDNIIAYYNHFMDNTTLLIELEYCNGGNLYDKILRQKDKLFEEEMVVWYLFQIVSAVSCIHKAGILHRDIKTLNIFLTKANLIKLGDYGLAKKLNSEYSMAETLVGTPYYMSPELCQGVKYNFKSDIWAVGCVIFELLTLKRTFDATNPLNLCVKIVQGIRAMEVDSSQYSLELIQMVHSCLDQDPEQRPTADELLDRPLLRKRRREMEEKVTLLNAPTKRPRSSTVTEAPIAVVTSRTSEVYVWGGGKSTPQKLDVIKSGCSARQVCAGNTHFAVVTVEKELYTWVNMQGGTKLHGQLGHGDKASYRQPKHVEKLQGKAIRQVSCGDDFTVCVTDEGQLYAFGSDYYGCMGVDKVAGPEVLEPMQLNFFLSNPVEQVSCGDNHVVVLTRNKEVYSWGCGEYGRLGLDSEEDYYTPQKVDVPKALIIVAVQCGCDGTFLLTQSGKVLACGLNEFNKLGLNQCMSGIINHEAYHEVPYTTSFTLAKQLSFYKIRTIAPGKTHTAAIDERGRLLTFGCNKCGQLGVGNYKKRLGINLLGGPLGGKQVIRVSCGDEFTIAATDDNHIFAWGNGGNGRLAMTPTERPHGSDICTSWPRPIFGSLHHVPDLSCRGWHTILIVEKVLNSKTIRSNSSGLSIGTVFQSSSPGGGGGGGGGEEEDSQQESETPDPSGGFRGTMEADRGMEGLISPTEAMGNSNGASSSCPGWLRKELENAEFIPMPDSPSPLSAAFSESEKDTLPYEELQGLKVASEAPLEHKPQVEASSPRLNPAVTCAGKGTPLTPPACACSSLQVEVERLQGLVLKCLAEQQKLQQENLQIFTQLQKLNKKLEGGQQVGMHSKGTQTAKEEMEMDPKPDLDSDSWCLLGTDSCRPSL
To be noted: at 0.1 µM.

Chain of Casein kinase II subunit alpha (Homo sapiens) (P68400 whole entry, looked up): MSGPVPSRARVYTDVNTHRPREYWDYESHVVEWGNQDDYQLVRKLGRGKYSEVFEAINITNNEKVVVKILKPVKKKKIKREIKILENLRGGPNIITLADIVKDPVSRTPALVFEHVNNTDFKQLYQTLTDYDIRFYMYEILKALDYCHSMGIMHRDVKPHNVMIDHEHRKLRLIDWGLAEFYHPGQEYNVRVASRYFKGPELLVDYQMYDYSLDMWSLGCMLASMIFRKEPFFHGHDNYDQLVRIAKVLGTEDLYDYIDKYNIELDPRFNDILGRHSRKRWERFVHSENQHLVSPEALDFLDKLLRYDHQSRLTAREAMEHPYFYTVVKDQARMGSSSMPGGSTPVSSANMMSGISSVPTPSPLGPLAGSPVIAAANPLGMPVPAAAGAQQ
Chain of Sphingosine kinase 1 (Homo sapiens) (Q9NYA1 whole entry): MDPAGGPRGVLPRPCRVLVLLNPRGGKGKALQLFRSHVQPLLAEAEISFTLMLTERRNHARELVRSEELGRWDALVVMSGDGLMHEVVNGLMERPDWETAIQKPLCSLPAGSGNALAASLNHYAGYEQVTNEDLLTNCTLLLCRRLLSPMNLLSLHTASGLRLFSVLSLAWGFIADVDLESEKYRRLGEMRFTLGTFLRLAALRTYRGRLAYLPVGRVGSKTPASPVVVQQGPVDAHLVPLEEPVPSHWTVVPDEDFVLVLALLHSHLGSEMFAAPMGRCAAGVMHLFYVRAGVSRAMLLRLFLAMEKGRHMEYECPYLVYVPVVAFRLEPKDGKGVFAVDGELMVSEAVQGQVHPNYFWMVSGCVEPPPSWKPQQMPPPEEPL

Regarding `Cc1c2ccc(N(C)c3ccnc(Nc4cccc(S(N)(=O)=O)c4)n3)cc2nn1C`, the inhibition (commonly the drop in the measured response relative to a control, in per cent) was 1.41% in [1]; -0.17% in assay [2]; 0% in [3]; 0.52% in [4]; 0.25% in [5]; 7.99% in assay [6]. The inhibition in [7] came out at 3.93%; in assay [8], 5.79%; in assay [9], 5.44%; in [10], 4.78%; in assay [11], 6.19%; in [12] it was 3.11%. Also, the inhibition in [13] came to 4.82%; in [14] it was 6.4%; in assay [15] it was 19.9%; in assay [16] it was 0.7%; in assay [17] it was 0.72%; in assay [18], 5.3%. Moreover, the inhibition was 3.13% in assay [19] and 9.14% in assay [20].
